G9a block: inhibitors of human histone lysine methyltransferase G9a; Potency, µM (titrated, usually from 102 µM), for inactives: at the highest dose activity, negative = inhibition, actives largely listed as inhibitors; 350,000 tested, 8.8% active; Q96KQ7; AID 504332; G9a H3K9 monomethylation, AlphaScreen, 2 h; further: on the % scale 0 is the no-effect control and ±100 the full control effect; nearly all actives have a fitted effect of over 75% in size
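G9a (20 nM) was preincubated 15 min with compound, then reacted 2 h at room temperature with 500 nM biotin-H3K9 peptide and 20 µM SAM. Monomethyl-H3K9 detected by AlphaScreen using anti-H3K9me1 antibody.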
JMJD2A Tudor: JMJD2A Tudor domain (human) inhibition; O75164; AlphaScreen JMJD2A-Tudor / H3K4me3 peptide binding; Potency, µM (doses to about 114 µM), without a hit: top-dose activity change, negative = inhibition, hits mostly inhibitors; 390,000 tested, 4.4% active; further: on the % scale 0 is the no-effect control and ±100 the full control effect; nearly all actives have a fitted effect of over 50% in size
L3MBTL1 block: blocks human L3MBTL1 | AID 485360 | 230,000 tested, 0.66% active | AlphaScreen L3MBTL1–H3K9me1 peptide binding | Q9Y468 | Potency, µM (highest dose often 57.1 µM), for the others: at the top dose activity, negative = inhibition, actives largely listed as inhibitors; further: on the % scale 0 is the no-effect control and ±100 the full control effect; nearly all actives have a fitted effect of over 60% in size
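L3MBTL1 (50 nM) pre-complexed 30 min with biotinylated H3(1-15)K9me1 peptide (75 nM), then compounds added for 30 min at room temperature; AlphaScreen streptavidin donor/nickel chelate acceptor beads (10 ug/mL final) read after 30 min dark incubation.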
GLS inhibitor: glutaminase GLS (human) inhibition; O94925; GLS enzymatic activity, qHTS titration; Potency, µM (top dose mostly 45.5 µM), inactives show top-dose activity change, negative = inhibition, actives largely listed as inhibitors; 410,000 tested, 0.21% active; further: on the % scale 0 is the no-effect control and ±100 the full control effect
Target sequence (O94925 whole entry, looked up): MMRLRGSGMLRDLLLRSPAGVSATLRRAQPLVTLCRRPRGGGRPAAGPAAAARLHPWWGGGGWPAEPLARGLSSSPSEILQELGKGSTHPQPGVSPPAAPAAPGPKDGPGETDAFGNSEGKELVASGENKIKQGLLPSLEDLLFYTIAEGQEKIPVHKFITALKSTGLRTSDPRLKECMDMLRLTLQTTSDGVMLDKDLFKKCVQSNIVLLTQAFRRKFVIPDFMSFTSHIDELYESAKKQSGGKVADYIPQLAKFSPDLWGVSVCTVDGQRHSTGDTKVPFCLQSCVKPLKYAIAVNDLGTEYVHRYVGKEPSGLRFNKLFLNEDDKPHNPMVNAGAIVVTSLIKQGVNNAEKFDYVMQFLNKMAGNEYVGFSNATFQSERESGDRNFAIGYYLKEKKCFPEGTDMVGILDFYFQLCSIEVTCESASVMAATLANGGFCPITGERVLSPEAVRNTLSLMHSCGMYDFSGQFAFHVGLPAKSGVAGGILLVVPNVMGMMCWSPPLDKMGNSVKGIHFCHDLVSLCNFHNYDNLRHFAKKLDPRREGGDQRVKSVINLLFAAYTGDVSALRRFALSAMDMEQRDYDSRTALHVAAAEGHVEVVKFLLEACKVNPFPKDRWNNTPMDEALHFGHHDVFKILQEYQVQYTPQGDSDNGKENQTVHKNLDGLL
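hKGA in 45 mM KH2PO4 (pH 8.2), 0.02% Tween-20 with compound, then 1mM L-Glutamine (stock as added) plus glutamate oxidase/HRP/Amplex red coupling mix. Fluorescence read initially and after 30 min at RT; signal change reflects glutamate formation.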
BAZ2B block: blocks human BAZ2B; Q9UIF8; AlphaScreen BAZ2B-H3K14Ac peptide displacement; Potency, µM (series often up to 114 µM), without a hit: top-dose activity change, negative = inhibition, hits mostly inhibitors; 360,000 tested, 4.4% active; further: on the % scale 0 is the no-effect control and ±100 the full control effect; nearly all actives have a fitted effect of over 60% in size
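BAZ2B 50 nM plus b-H3(5-23)K14Ac 50 nM, PBS pH 7.4/0.01% Tween-20, 30 min RT; compound added (max 110 uM), 30 min RT; streptavidin donor/Ni-chelate acceptor beads 10 ug/mL final, 20 min dark; AlphaScreen read.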
HP1b chromo inh: inhibitors of HP1-beta chromodomain binding to methylated histone tails | AID 540317 | AlphaScreen HP1-beta / biotin-H3K9me3 peptide binding | 390,000 tested, 0.56% active | Potency, µM (titrated, usually from 114 µM), inactives show top-dose activity change, negative = inhibition, hits mostly inhibitors; further: nearly all actives have a fitted effect of over 70% in size
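HP1-beta protein (50 nM final) preincubated 30 min at room temperature with biotinylated H3(1-18)K9me3 peptide (50 nM) in PBS pH 7.4, 0.01% Tween-20, then compound added for 30 min. AlphaScreen streptavidin donor/nickel chelate acceptor beads (10 ug/mL final), 30 min dark, luminescence read.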
* = called active by the depositor; ? = inconclusive; / = not tested or not shown; ! = not confirmed by another sample; [ ] = another dose, or the depositor's remark. Only some compounds are listed: those with a hit (about 10% of all), similar ones and a draw of the others. The call rests on the fitted dose curve; in most records, active means well fitted curve in the direction sought with a large enough effect; inconclusive means small, poorly fitted or top-dose-only effect, or another doubt; inactive means no such curve, though single readings can be large; an effect the other way counts as inactive or inconclusive. Potency means the concentration at half of the fitted maximal effect.

SMILES	G9a block	JMJD2A Tudor	L3MBTL1 block	GLS inhibitor	BAZ2B block	HP1b chromo inh
Cc1ccccc1-c1nc(SCC(=O)NCc2ccco2)c2c(=O)n(C)c(=O)n(C)c2n1	5.3%[59 µM]	-7.1%	/	-1.3%	1.5%	13.2%[57 µM]
CC(=O)c1cnc(-c2ccccn2)s1	31.6µM*	-10.1%	16.8%	?	-11.2%	-18.3%
COc1ccc(-c2cc3ccccc3n2CC(O)CN2CCC(C)CC2)cc1 (configuration not stated)	?	17.8µM*	/	7.3%	50.1µM*	?
COc1ccc(-c2cc(C(F)(F)F)n3nc(C(=O)NCc4ccco4)cc3n2)cc1	-1.4%[59 µM]	6.0%	11.5%	3.1%	3.7%	25.0%
Cc1ccc(-c2cc(C(=O)Nc3cccc(S(=O)(=O)N(C)C)c3)c3ccccc3n2)o1	8.91µM*	?	/	0.0%	2.9%	0.1%
CC(C)c1ccc(NC2CCCN(C(=O)c3cnsn3)C2)cc1 (configuration not stated)	35.5µM*	-22.9%	/	1.8%	?	0.8%
Cc1ccc(C(=O)Nc2sc3c(c2C(=O)O)CCCC3)o1	?	-3.2%	/	-3.5%	-33.3%	18.8%
CSc1nc2ccc(NC(=O)C3=NNC(=O)CC3)cc2s1	3.4%	-22.4%	-11.3%	3.7%	-10.9%	27.9%
COc1ccc2nc(NC(=O)CSc3n[nH]c(N)n3)sc2c1	56.2µM*	-24.6%	-6.1%	25.3%	6.0%	13.0%
CCCCC1(CO)C(=O)N(c2ccccc2)N(c2ccccc2)C1=O	/	-23.4%	/	10.3%	-8.4%	10.9%
CCN(CC)CCOC(=O)c1ccc(N/C=C(/C#N)c2nc(-c3cc4ccccc4oc3=O)cs2)cc1	1.58µM*	?	/	4.6%	-1.9%	17.8µM*
O=C(COC(=O)c1ccc([N+](=O)[O-])s1)NCc1ccccc1	?	-0.7%	?	-7.9%	0.2%	22.6%
Cc1csc(NC(=O)CSc2nc(C)cs2)n1	-20.7%[12.7 µM]	10.4%	-1.4%	5.6%	1.2%	22.3%
CCCC/C=C/[C@H](C)[C@@](C)(COC(=O)c1ccc(Br)cc1)Cc1ccccc1	/	11.7%	/	/	/	50.5%
O=C(C1CCCN(C2CC(=O)N(c3ccc(Cl)cc3)C2=O)C1)N1CCCC1 (configuration not stated)	79.4µM*	-5.6%	/	-0.9%	-2.0%	40.1%
O=C(C1CC(=O)N(c2ccc(F)cc2)C1)N1CCN(c2ccc(F)cc2)CC1 (configuration not stated)	/	-17.1%	/	5.3%	-13.5%	9.4%
CC(=O)N(C[C@@H](O)CO)c1c(I)c(C(=O)NC[C@@H](O)CO)c(I)c(C(=O)NC[C@@H](O)CO)c1I	13.9%[21.5 µM]	/	/	/	/	/
S=C(NCCc1ccccc1)Nc1ccccn1	1.41µM*	-13.4%	-0.5%	11.6%	-24.0%	?
COC(=O)[C@@]1(Cc2ccc(F)cc2)[C@H]2c3cc(C(=O)N4CCCC4)n(CCc4ccc(OC)c(Br)c4)c3C[C@H]2CN1C(=O)c1ccccc1	/	/	/	-0.2%	/	/
CN(C)S(=O)(=O)N1CCC(N2CCN(Cc3ccc(F)cc3)C(=O)C2=O)CC1	3.4%[59 µM]	-14.9%	/	-8.0%	-15.5%	20.1%
CCCCNC(=O)c1ccc2c(c1)NC(=O)C(CS(=O)(=O)Cc1ccc(C)cc1)N2 (configuration not stated)	?	-24.6%	/	-18.7%	2.1%[57.1 µM]	-9.1%
COc1ccc(CNC(=O)CN2N=C(c3ccc(Cl)cc3)CCC2=O)cc1	-14.5%[59 µM]	-11.3%	/	-3.5%	-1.6%	19.3%
Cn1c(=S)[nH]c(=O)c2ncc(=O)[nH]c21	?	28.2µM*	-11.5%	-14.2%	-20.8%	28.1%
CCN1CCC(Nc2ccnc3cc(Cl)ccc23)CC1	31.6µM*	-6.1%	-14.7%	13.0%	-10.1%	24.2%
C(=C\c1ccccc1)/C=N/Nc1nc(N2CCCCC2)nc(N2CCCCC2)n1	35.8%[0.501 µM]	-7.7%	-3.8%	-7.8%	-3.8%[57.1 µM]	38.2%
SMILES	G9a block	JMJD2A Tudor	L3MBTL1 block	GLS inhibitor	BAZ2B block	HP1b chromo inh
Cc1ccc(-c2nnc3c4ccccc4c(C)nn23)cc1NC(=O)c1ccccc1Cl	7.6%[59 µM]	-10.7%	/	-2.2%	-27.3%	9.5%
COc1ccc(S(=O)(=O)NCc2ccccn2)cc1NC(=O)c1ccc(C)cc1	-6.9%	6.31µM*	17.0%	-3.3%	-37.2%	16.1%
Cc1ccc(C)c(-n2c(Cc3cc(=O)[nH]c(=O)[nH]3)nnc2SC(C)C)c1	50.1µM*	-13.8%	5.7%	-0.5%	6.6%	91.7%
COc1cccc(/C=N/NC(=O)Cn2cnc3c2c(=O)n(C)c(=O)n3C)c1	/	56.2µM*	12.2%	-7.3%	1.0%	0.7%
CC(C)CN(CC(C)C)c1nnc(NC(=O)Nc2cccc(C(F)(F)F)c2)s1	?	-15.6%	/	-6.5%	-31.8%	24.0%
c1ccc2c(Nc3nc4c(s3)CCCC4)cccc2c1	8.3%[0.0925 µM]	-28.3%[57.1 µM]	-5.6%	3.1%	50.1µM*	?
O=C1CCCc2oc3c(c21)CCCC3	50.1µM*	-3.4%	/	6.5%	-21.4%	2.0%
COc1ccc(/C=N/n2c(-c3cccs3)n[nH]c2=S)cc1	?	44.7µM*	-7.6%	9.3%	-37.1%	-16.8%
CN(C)c1ccc(-c2nc3ccccn3c2Nc2ccc3c(c2)OCCO3)cc1	2.24µM*	12.6µM*	/	12.9%	-32.3%	?

Screens: PubChem, National Center for Advancing Translational Sciences (NCATS)
